# Results filed as inconclusive are left out. A number with no mark means an inactive call. Activity calls are given as the source filed them. Calls follow the shape of the dose curve; as a rule, active = well fitted curve in the direction sought with a large enough effect; inconclusive = small, poorly fitted or top-dose-only effect, or another doubt; inactive = no such curve, though single readings can be large or run the other way.
# Assay: Cell viability assay for measurement of the protective activity of small molecules against cell death caused by Zika virus infection in human astrocytes
# Conditions: human astrocytes ZIKV-induced death, ATP luminescence, 72 h; series mostly up to 46.1 µM; protection from virus-induced death: at the top concentration
# Text: National Center for Advancing Translational Sciences [NCATS] Johns Hopkins University School of Medicine Florida State University Assay Overview: Zika virus infection causes cell death in certain cell types including human neural progenitor cells (hNPCs), astrocytes, and astrocytoma cell line (SNB-19). This cell viability assay measures the ATP content (level) in human astrocytes using a luminescence readout that is proportional to viable cell numbers. Decrease in the luminescence signal after Zika virus infection indicates the cell death caused by Zika virus. Small molecule inhibitors […] the decreased luminescence signal after Zika virus infection, indicating the protective effect of that small molecule on the cell death caused by Zika virus infection. This observed protective effect of small molecules against Zika virus induced cell death may result from inhibition of virus replication or cellular response to the virus infection.
# Assay Protocol Summary: The medium for astrocytes contains AM basal medium (ScienCell, Cat.# 1801), AGS (ScienCell, Cat.# 1801), 10% FBS, and 1% Pen/Strep. The ATP content assay kit (PerkinElmer, Cat.# 6016731) was used to determine cell viability. The reagent was reconstituted and prepared as described by the manufacturer. Cells were seeded in 384- or 1536-well assay plates and cultured at 37 C with 5% CO2 for 16 to 20 hours. The typical cell seeding density in the 1536-well plate assay is 350 cells/well in 3 ul medium for astrocytes in the tissue cultured treated/PDL coated plates. Compounds were added to cells and incubated for one hour before addition of ZIKV solution to cells (2 FFU/cell). After incubation at 37 C with 5% CO2 for 72 hours, the reagent mixture of the ATP content assay kit was added to each well, followed by incubation at room temperature for 10 minutes. The luminescence intensity of the assay plates was measured using a ViewLux plate reader (PerkinElmer). […] The percentage inhibitions of the decreased cell viability by small molecule inhibitors were then calculated.
SMILES,protection from virus-induced death,Potency
O=c1[nH]nc(Sc2ncc([N+](=O)[O-])s2)n1-c1ccc2c(c1)OCCO2,-10.2%,–
Nc1nc2ccc([N+](=O)[O-])cc2s1,0.8% [at 88.3 µM],–
O=C(O)Cc1ccc(-c2ccccc2)cc1,1.03%,–
O=c1c(-c2ccc(O)cc2)coc2cc(O)ccc12,-6.51%,–
CS(=O)(=O)c1ccc(-c2cn3ccccc3n2)cc1,-6.51%,–
CN1CCN(c2cc3c(nn2)Oc2ccccc2N3C)CC1,1.46% [at 23.8 µM],–
O=C1c2ccccc2-[n+]2ccc3c([nH]c4ccccc43)c21,-10.2%,–
O=c1cc(-c2ccccc2)oc2cc(O)c(O)c(O)c12,-3.19%,–
CC[C@]1(O)C[C@H]2CN(CCc3c([nH]c4ccccc34)[C@@](C(=O)OC)(c3cc4c(cc3OC)N(C=O)[C@H]3[C@@](O)(C(=O)OC)[C@H](OC(C)=O)[C@]5(CC)C=CCN6CC[C@]43[C@@H]65)C2)C1,0.154%,–
COc1cccc2c1C(=O)c1c(O)c3c(c(O)c1C2=O)C[C@@](O)(C(=O)CO)CC3OC1CC(N2CCOC(OC)C2)C(O)C(C)O1 (stereo not given in full),–,0.436 µM (active)
CN1CC(=O)N2C(Cc3c([nH]c4ccccc34)[C@H]2c2ccc3c(c2)OCO3)C1=O (stereo not given in full),-5.79%,–
O=C(Nc1ccc(OC(F)(F)F)cc1)c1sccc1NCc1ccnc2ccccc12,20.3%,–
CN1CC[C@@]2(C)c3cc(OC(=O)Nc4ccccc4)ccc3N(C)[C@@H]12,4.98%,–
O=C(/C=C/c1ccccc1)NCCO,-2%,–
O=c1c(-c2ccc(O)cc2)coc2cc(OC3O[C@H](CO)[C@H](O)[C@H](O)[C@H]3O)cc(O)c12 (stereo not given in full),4.77%,–
C/C(=N\O)c1ccc(OCC(=O)N2CCCCC2)cc1,-5.29%,–
COc1cc2nc(N3CCN(C(=O)C4CCCO4)CC3)nc(N)c2cc1OC (stereo not given),3.64%,–
Clc1ccccc1-c1nc(-c2ccncc2)no1,-2.26%,–
C=CCCCCCCCCC(=O)O,3.75%,–
O=C(O)[C@H](CC(=O)N1C[C@@H]2CCCC[C@H]2C1)Cc1ccccc1,6.96%,–

SMILES,protection from virus-induced death,Potency
CC(C(=O)O)c1ccc2c(c1)[nH]c1ccc(Cl)cc12 (stereo not given),-1.5%,–
O[C@@H](COc1cccc2ncccc12)CN1CCN(C2c3ccccc3[C@@H]3[C@H](c4ccccc42)C3(F)F)CC1 (stereo not given in full),-6.34%,–
Cc1cc(O)c2c(c1)C(=O)c1cc(O)cc(O)c1C2=O,0.358%,–
Cc1ccc(O)c(N=Nc2ccccc2)n1,-7.13%,–
CC1(C)Cc2c(sc(NC(=S)NC(=O)c3ccccc3)c2C(=O)O)CO1,2.03%,–
CN(C)CCCSc1ccccc1NC(=O)/C=C/c1ccccc1,-2.15%,–
C[C@H](NC(=O)C(=O)Nc1ccccc1C(C)(C)C)C(=O)N[C@@H](CC(=O)O)C(=O)COc1c(F)c(F)cc(F)c1F,–,3.88 µM (active)
Cc1c(C(=O)O)c(O)cc2c1C(=O)c1c(O)c([C@@H]3O[C@H](CO)[C@@H](O)[C@H](O)[C@H]3O)c(O)c(O)c1C2=O,-2.94%,–
O=C(O)c1ccccc1NCCc1ccccc1,-1.69%,–
O=c1c2ccccc2nc2n1CCc1c-2[nH]c2ccccc12,17%,–
N#C/C(=C\c1ccc(O)c(O)c1)C(=O)Nc1ccccc1,8.43%,–
CN(C)c1cc(NC(=O)CNC(C)(C)C)c(O)c2c1C[C@@H]1C[C@H]3[C@H](N(C)C)C(=O)C(C(N)=O)=C(O)[C@@]3(O)C(=O)C1=C2O,-2.39%,–
Cc1oncc1C(=O)Nc1ccc(C(F)(F)F)cc1,-3.72%,–
N[C@H](CSC(c1ccccc1)(c1ccccc1)c1ccccc1)C(=O)O,-0.938%,–
COc1cccc(-c2ccc(NC(=O)C3=C(C(=O)O)CCC3)c(F)c2)c1,4.42%,–
CC(=O)OC(C)OC(=O)C(C)c1ccc(-c2ccccc2)c(F)c1 (stereo not given),3.37%,–
O=C1C[C@@H](c2ccc(O)cc2)Oc2cc(O)cc(O)c21,4.81%,–
CNC(=O)c1ccccc1Sc1ccc2c(/C=C/c3ccccn3)n[nH]c2c1,-2.44%,–
CCOCCOC(=O)/C=C/c1ccc(OC)cc1,19%,–
CC(=NNC(=S)N1CCC1)c1ccccn1,-5.84%,–

# From PubChem BioAssay AID1224856 (National Center for Advancing Translational Sciences (NCATS), 2016)
